Where “and” joins values, the source holds several entries; their conditions need not be identical. Identical values can stand only once. Out of some 5,500 compounds screened, about 2,000 (36%) were called active. Another 18% or so got no clear call; they are omitted. Rule as the data show it: active = normalized growth mostly below about 0.91 (no sharp cut-off); inconclusive = no clear call, values can overlap the other calls; inactive = mostly above about 0.92. The list shows a part of the results.
Test: chemical genetic growth profiling, strain panel (AID 1159580);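 also: tested at 20 µM; growth read once vehicle control cultures reached saturation at 30 °C; 1 = growth at the plate median or of vehicle wells; lower values mean less growth of the strain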
Conditions: S. cerevisiae deletion strains, growth OD

Measured: normalized growth

S=c1[nH]c2ccccc2s1
active: locus YAL026C, strain drs2, stronger effect = lower value 0.891 | locus YDR137W, strain rgp1, stronger effect = lower value 0.808 | locus YDR195W, strain ref2 1.18 [resistant] | locus YGR229C, strain SMI1, stronger effect = lower value 0.804 | locus YGR252W, strain gcn5, stronger effect = lower value 0.691 | locus YHR027C, strain rpn1, stronger effect = lower value 0.903 | locus YHR079C, strain IRE1, stronger effect = lower value 0.78 | locus YJR066W, strain TOR1, stronger effect = lower value 0.732
1 (inactive) and 0.821 (active): locus YHR030C, strain SLT2, stronger effect = lower value
0.99 (inactive) and 0.818 (active): locus YJL095W, strain BCK1, stronger effect = lower value
inactive: locus YAL013W, strain DEP1, stronger effect = lower value 1 | locus YAL021C, strain ccr4, stronger effect = lower value 0.941 | locus YAL030W, strain snc1, stronger effect = lower value 0.992 | locus YBL061C, strain skt5, stronger effect = lower value 0.986 | locus YBR009C, strain hhf1, stronger effect = lower value 0.972 | locus YBR021W, strain FUR4, stronger effect = lower value 1.06 | locus YBR023C, strain chs3, stronger effect = lower value 1.01 | locus YBR171W, strain sec66, stronger effect = lower value 0.965 | locus YBR229C, strain ROT2, stronger effect = lower value 0.989 | locus YBR231C, strain swc5, stronger effect = lower value 0.946 | locus YBR279W, strain paf1, stronger effect = lower value 0.982 | locus YCL011C, strain gbp2, stronger effect = lower value 0.966 | locus YCL016C, strain dcc1, stronger effect = lower value 1.02 | locus YCL029C, strain bik1, stronger effect = lower value 0.989 | locus YCL069W, strain vba3, stronger effect = lower value 0.983 | locus YCR088W, strain abp1, stronger effect = lower value 0.981 | locus YDL005C, strain med2, stronger effect = lower value 0.996 | locus YDL035C, strain GPR1, stronger effect = lower value 0.948 | locus YDL040C, strain nat1, stronger effect = lower value 0.983 | locus YDL074C, strain BRE1, stronger effect = lower value 0.975 | locus YDL101C, strain DUN1, stronger effect = lower value 0.99 | locus YDL134C, strain PPH21, stronger effect = lower value 0.985 | locus YDL185W, strain tfp1, stronger effect = lower value 0.979 | locus YDL192W, strain arf1, stronger effect = lower value 0.985 | locus YDR001C, strain nth1, stronger effect = lower value 0.992 | locus YDR069C, strain doa4, stronger effect = lower value 0.951 | locus YDR101C, strain arx1, stronger effect = lower value 1.01 | locus YDR150W, strain NUM1, stronger effect = lower value 0.986 | locus YDR159W, strain sac3, stronger effect = lower value 0.992 | locus YDR162C, strain NBP2, stronger effect = lower value 0.986 | locus YDR297W, strain sur2, stronger effect = lower value 0.97 | locus YDR318W, strain mcm21, stronger effect = lower value 0.996 | locus YDR334W, strain swr1, stronger effect = lower value 0.972 | locus YDR335W, strain msn5, stronger effect = lower value 0.984 | locus YDR388W, stronger effect = lower value 0.987 | locus YDR392W, strain spt3, stronger effect = lower value 0.879 | locus YDR502C, strain sam2, stronger effect = lower value 1 | locus YEL003W, strain gim4, stronger effect = lower value 0.952 | locus YEL037C, strain rad23, stronger effect = lower value 0.975 | locus YEL061C, strain CIN8 (second series), stronger effect = lower value 0.973 | locus YEL061C, strain CIN8, stronger effect = lower value 1.01 | locus YER015W, strain faa2, stronger effect = lower value 0.965 | locus YER016W, strain bim1, stronger effect = lower value 0.987 | locus YER110C, stronger effect = lower value 0.998 | locus YER111C, strain swi4, stronger effect = lower value 0.979 | locus YER155C, strain BEM2 (second series), stronger effect = lower value 0.986 | locus YER155C, strain BEM2, stronger effect = lower value 0.986 | locus YER167W, strain BCK2, stronger effect = lower value 1.02 | locus YFR010W, strain ubp6, stronger effect = lower value 0.95 | locus YGL078C, strain dbp3, stronger effect = lower value 1.02 | locus YGL086W, strain mad1, stronger effect = lower value 0.965 | locus YGL167C, strain pmr1, stronger effect = lower value 0.995 | locus YGL173C, strain kem1, stronger effect = lower value 0.91 | locus YGL227W, strain vid30, stronger effect = lower value 0.996 | locus YGL240W, strain doc1, stronger effect = lower value 0.923 | locus YGL248W, strain PDE1, stronger effect = lower value 0.991 | locus YGL253W, strain hxk2, stronger effect = lower value 0.938 | locus YGR078C, strain PAC10, stronger effect = lower value 0.958 | locus YGR135W, strain pre9, stronger effect = lower value 0.964 | locus YHR013C, strain ard1, stronger effect = lower value 1.02 | locus YHR079C, strain IRE1 (second series), stronger effect = lower value 1.01 | locus YHR094C, strain hxt1, stronger effect = lower value 1.02 | locus YHR129C, strain ARP1, stronger effect = lower value 0.992 | locus YHR142W, strain chs7, stronger effect = lower value 1.01 | locus YHR200W, strain rpn10, stronger effect = lower value 1.01 | locus YIL066C, strain RNR3, stronger effect = lower value 0.986 | locus YIL073C, strain SPO22, stronger effect = lower value 0.844 | locus YIL125W, strain kgd1, stronger effect = lower value 1.01 | locus YIR030C, strain dcg1, stronger effect = lower value 1.01 | locus YJL092W, strain hpr5, stronger effect = lower value 0.984 | locus YJL095W, strain BCK1 (second series), stronger effect = lower value 0.975 | locus YJL115W, strain asf1, stronger effect = lower value 0.983 | locus YJL129C, strain trk1, stronger effect = lower value 0.966 | locus YJL134W, strain LCB3, stronger effect = lower value 1 | locus YJL154C, strain vps35, stronger effect = lower value 0.983 | locus YJL164C, strain tpk1, stronger effect = lower value 1 | locus YJL166W, strain qcr8, stronger effect = lower value 0.962 | locus YJL168C, strain set2, stronger effect = lower value 0.996 | locus YJL187C, strain SWE1 (second series), stronger effect = lower value 0.964 | locus YJR043C, strain POL32, stronger effect = lower value 1 | locus YJR075W, strain HOC1, stronger effect = lower value 1.02
